Laboratory results taken from PubChem BioAssay (NCI).
Compounds without any hit were thinned out: in the full panel of roughly 79,000, 15% have a hit. No stated cut-off is given here; in the data, active means growth inhibition above about 70%; inactive means the rest. Where a SMILES comes first, the peptide text is derived from it. [ ]: non-standard residue; d: D form. The star is where a group is joined. Ac5c = NC1(C(=O)O)CCCC1; Cbz = O=C(OCc1ccccc1)*

Assays:
[1] = NCI Yeast Anticancer Drug Screen. Data for the rad50 strain (AID 155);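 further: 0% = growth of vehicle-only cultures of the same strain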; details: S. cerevisiae rad50 strain growth inhibition; at 50.0 µM; stronger effect = higher value
Outline: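 Compounds were tested on a yeast strain with an engineered DNA damage repair alteration; the reported value is growth inhibition normalised to vehicle treatment.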

[2] = NCI Yeast Anticancer Drug Screen. Data for the mec2-1 strain (AID 157); details: S. cerevisiae mec2-1 strain, at 50.0 µM, stronger effect = higher value
Outline: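 Each compound was tested on mec2-1 yeast, a strain altered in DNA damage repair or cell cycle control. Growth inhibition is reported relative to vehicle.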

[3] = NCI Yeast Anticancer Drug Screen. Data for the sgs1 mgt1 strain (AID 161);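 further: 0% = growth of cultures given vehicle only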; details: S. cerevisiae sgs1 mgt1 strain, at 50.0 µM, stronger effect = higher value
Outline: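 Inhibition of yeast growth, normalised to vehicle-treated controls, is reported for a strain bearing genetic alterations in DNA damage repair.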

[4] = NCI Yeast Anticancer Drug Screen. Data for the cln2 rad14 strain (AID 165);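 further: 0% = growth equal to vehicle treated cultures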; details: S. cerevisiae cln2 rad14 strain, at 50.0 µM, stronger effect = higher value
Outline: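 Test compounds were added to cln2 rad14 yeast cultures; inhibition of growth was then determined by comparison with vehicle treatment.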

[5] = NCI Yeast Anticancer Drug Screen. Data for the bub3 strain (AID 167); details: S. cerevisiae bub3 mutant strain, at 50.0 µM, stronger effect = higher value
Outline: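 Growth of a checkpoint-deficient yeast mutant is measured after compound exposure. Values represent inhibition relative to vehicle.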

[6] = NCI Yeast Anticancer Drug Screen. Data for the mlh1 rad18 strain (AID 175); details: S. cerevisiae mlh1 rad18 strain growth inhibition; at 50.0 µM; stronger effect = higher value
Outline: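 Inhibition values reflect reduced growth of mutant yeast versus vehicle-treated controls following compound exposure; the mutations affect DNA damage repair.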

Measured: growth inhibition

CO[C@H]1CC2CC1C1C3=C(NC21)C1(O)C[C@H]2CN(CC3)C1C[C@@H]2C(C)CO (stereo partly specified)
inactive: [1] -3.6% | [2] 9.9% | [3] 2.75% | [4] -0.15% | [5] 1.45% | [6] -23.6%

COc1ccccc1-c1cc(=O)c2cc(C)cnc2[nH]1
inactive: [1] 5.6% | [2] 5.5% | [3] -0.5% | [4] -30.9% | [5] 4.65% | [6] 13.9%

CC1=C(C(=O)CC(=O)C(=O)Nc2ccc(C)cc2)Sc2ccccc2N1
inactive: [1] -7.35% | [2] 21.1% | [3] -16.4% | [4] 21.9% | [5] -9.1% | [6] -8.25%

O=C(CCC(NC(=O)OCc1ccccc1)C(=O)OCc1ccccc1)Nc1cccc(OCc2ccccc2)c1 (stereo unspecified)
inactive: [1] -16.2% | [2] -18.1% | [3] -1.15% | [4] -23.6% | [5] -20% | [6] -27.4%

CC(C)CC(CC(C)C)=NNC(N)=O
inactive: [1] 17.3% | [2] 23% | [3] 9.05% | [4] 18.9% | [5] 7% | [6] 24.4%

O=C(O)C1COCOC1c1ccccc1 (stereo unspecified)
inactive: [1] -1.6% | [2] -10.3% | [3] 3% | [4] -14.9% | [5] -4.05% | [6] 6.9%

C/C(CCC(=O)O)=N\NC(=O)COc1ccc(Cl)cc1Cl
inactive: [1] 31.4% | [2] -0.15% | [3] 18.6% | [4] 12.1% | [5] 14.8% | [6] 13.8%

O=[N+]([O-])c1cnc(/C=[N+](\[O-])C2CCCCC2)n1CCO
inactive: [1] 3.7% | [2] 17.6% | [3] -0.3% | [4] 13.7% | [5] 16.6% | [6] 9.8%

Cn1cc(N=P(c2ccccc2)(c2ccccc2)c2ccccc2)c(=O)n(C)c1=O
inactive: [1] -5.8% | [2] 4.15% | [3] -11.1% | [4] 1.35% | [5] -2.15% | [6] 5.55%

Cc1ccc(N=C2C(c3ccccc3)=C(SC3=C(c4ccccc4)C(=Nc4ccc(C)cc4)c4ccccc43)c3ccccc32)cc1
inactive: [1] 12.9% | [2] 0.7% | [3] 3.9% | [4] 15.2% | [5] -3% | [6] -8.65%

O=[N+]([O-])c1cc(Br)cc2c1[nH]c1nc3ccc(C(F)(F)F)cc3nc12
inactive: [1] 45.5% | [2] -17.9% | [3] 8.1% | [4] 17.4% | [5] -2.2% | [6] -3.55%

CCCCCCCCn1nnnc1C(F)(F)F
inactive: [1] -3.1% | [2] 8.45% | [3] 6.75% | [4] -15.1% | [5] 1.45% | [6] -0.45%

CC(=O)CC(C)(C)OCc1ccccc1
inactive: [1] -21.9% | [2] -4.95% | [3] -12.2% | [4] -43.4% | [5] 0.4% | [6] 26.1%

COc1ccc(OCC(C)(C)O)cc1
inactive: [1] -12.6% | [2] -0.4% | [3] 5.6% | [4] 0.2% | [5] -11.2% | [6] -2.55%

CCN(CC)CCCN1CCc2c([nH]c3ccccc23)C1c1cccnc1 (stereo unspecified)
inactive: [1] -4.2% | [2] -18.4% | [3] -0.3% | [4] 5.9% | [5] -18.1% | [6] -17.4%

CCc1c(O)c2c(=O)n(C)c(=O)n3c4ccccc4n(c1=O)c23
inactive: [1] 40.4% | [2] 41.4% | [3] 45.7% | [4] 26.8% | [5] 38.9% | [6] 39.8%

C1CCC(C2CCCC[N-]2)[N-]C1.[Cl][Cu][Cl] (stereo unspecified)
inactive: [1] 7.35% | [2] 10.3% | [3] 9.85% | [4] 9.6% | [5] -4.85% | [6] 13.7%

CCOC(=O)COS(=O)(=O)C(F)(F)F
inactive: [1] 21.6% | [2] -12.7% | [3] -11.4% | [4] 2.95% | [5] 3.5% | [6] -10.7%

Nc1ncnc2c1ncn2C1CCN(CCO)C1=O (stereo unspecified)
inactive: [1] -5.55% | [2] -5.55% | [3] -29.1% | [4] -17.4% | [5] -5.2% | [6] -14.8%

Cc1ncc([N+](=O)[O-])n1CCNCCCn1ccnc1[N+](=O)[O-]
inactive: [1] -9.9% | [2] -7.25% | [3] -17.4% | [4] -9.3% | [5] -9.7% | [6] -44%

CC(=O)Nc1c([N+](=O)[O-])cc(O)cc1[N+](=O)[O-]
inactive: [1] -17.9% | [2] -15.7% | [3] 12.3% | [4] -26.3% | [5] -16.9% | [6] -8.45%

Cc1nc(N)[nH]c(=O)c1CCO
inactive: [1] -1.3% | [2] -23% | [3] -36.6% | [4] 3.3% | [5] -15.1% | [6] -3.8%

O=C(O)/C=C\C(=O)Nc1ccccc1Cl
inactive: [1] -12.8% | [2] -9.95% | [3] 10.9% | [4] 6.85% | [5] 13.4% | [6] -10.8%

O=C(O)CNC(=O)C1(NC(=O)CNC(=O)OCc2ccccc2)CCCC1 (Cbz-Gly-[Ac5c]-Gly-OH)
inactive: [1] 4.7% | [2] 20.3% | [3] 11.2% | [4] -2.3% | [5] -5.05% | [6] 18.3%

C=CC(O)CCCC (stereo unspecified)
inactive: [1] 8.35% | [2] -32.6% | [3] 0.6% | [4] 6.25% | [5] -17.1% | [6] 18.1%

COC(=O)C(CC(=O)c1cc2c(cc1I)OCO2)Cc1cc(OC)c(OC)c(OC)c1I (stereo unspecified)
inactive: [1] -22.9% | [2] -28.8% | [3] -29.8% | [4] -1.65% | [5] -2.45% | [6] -24.9%

CCOP(=O)(OCC)/C(C#N)=C/c1cc(OC)ccc1OC
inactive: [1] 28.4% | [2] -4.75% | [3] -2.65% | [4] -8.9% | [5] -13.4% | [6] 11.8%

C[N+]1(CCC(/C=C/c2ccc([N+](=O)[O-])cc2)=N\O)CCOCC1
inactive: [1] 17.3% | [2] -0.9% | [3] 14.8% | [4] -6.55% | [5] 1.05% | [6] 46.5%

CC(C)(NC(=O)c1cc(Cl)c2ccccc2c1O)C(=O)O
inactive: [1] 4.4% | [2] 2.8% | [3] 27.7% | [4] 22.9% | [5] 8.6% | [6] 17.7%

CCOC(=O)NC(=Cc1ccccn1)c1ccc(Cl)cc1 (mixture of isomers)
inactive: [1] 7.7% | [2] -3.1% | [3] -8.35% | [4] -0.7% | [5] 4.25% | [6] 28.6%

C=CC(C)n1cnc2c1c(=O)n(C)c(=O)n2C (stereo unspecified)
inactive: [1] -5.1% | [2] -9.35% | [3] -11.2% | [4] -35% | [5] -5.4% | [6] 2.8%

CCOC(=O)c1ccc(Nc2nc3cc(C(F)(F)F)ccc3nc2C(=O)OCC)cc1
inactive: [1] -31.2% | [2] -10.9% | [3] -31.9% | [4] -19.4% | [5] -11.7% | [6] -19.6%

O=C(NC(Cc1ccccc1)P(=O)(O)c1ccccc1)OCc1ccccc1 (stereo unspecified)
inactive: [1] -8.45% | [2] -30.5% | [3] -30.2% | [4] 15.7% | [5] 2.3% | [6] -12%

BrCC(Br)c1ccc(C(Br)CBr)cc1 (stereo unspecified)
inactive: [1] 7.65% | [2] -21.6% | [3] 25.1% | [4] 14.7% | [5] 1.5% | [6] 12.1%

CCOc1cc(CC[N+](C)(C)C)c2c(ccc3ccc(OC)c(OC)c32)c1OC
inactive: [1] 18.1% | [2] -10.8% | [3] -5.4% | [4] 13.5% | [5] -15.8% | [6] -14.2%

O=C1CCCCc2ccccc21
inactive: [1] -39.1% | [2] -57.4% | [3] -7.95% | [4] -7% | [5] -25.1% | [6] -8.25%

CCOC(=O)Oc1ccc(Cl)cc1Cl
inactive: [1] 3.2% | [2] 14.1% | [3] 2.55% | [4] 5.2% | [5] -4.4% | [6] -3.8%

CCCCCCCCCCCCCCCCSc1cccc(C)c1
inactive: [1] 17.7% | [2] 3.65% | [3] 22.1% | [4] -13.2% | [5] 1.3% | [6] 17.1%

CC(=O)CC(=O)Nc1ccc(C)c(C)c1
inactive: [1] -4.6% | [2] 2.15% | [3] 10% | [4] 7.95% | [5] 40% | [6] 12.5%

CCCN(CCC)S(=O)(=O)c1ccc(NC(=O)Oc2ccccc2OC)cc1
inactive: [1] 41.6% | [2] 3.8% | [3] 31.8% | [4] 20.6% | [5] -7.3% | [6] 22.3%

Cc1ccc(/C=N/S(=O)(=O)Cc2ccccc2)cc1
inactive: [1] -11.6% | [2] 3.8% | [3] 10.2% | [4] 4.9% | [5] 0.15% | [6] -0.15%
